Test results reported in PubChem BioAssay (Tox21).
“And” between values parts separate entries of the source, which are not always exact repeats. Equal values may be shown once. Records with an inconclusive call do not appear. Entries that show only a call come without a potency. The source made the active and inactive calls. The call rests on the fitted dose curve.

system: not listed separately; assay: qHTS assay to identify small molecule agonists or antagonists of the thyroid stimulating hormone receptor (TSHR) signaling pathway - wild type cell line counter screen (AID 1259384); settings: HEK293 wild type, cAMP HTRF counter-screen; series mostly up to 92.4 µM; cAMP activity change: at the top concentration; further: potency means the concentration at half of the fitted maximal effect
Outline: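 Wild-type HEK293 cells were plated 18 h at 37 C/5% CO2, pin-dosed with compound plus Ro20-1724 medium, held 30 min at room temperature, then given cAMP-d2 and anti-cAMP-cryptate; fluorescence was read after 1 h. Fifteen concentrations, triplicate.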

Structure (SMILES)	Potency	cAMP activity change
Cc1ccc(O)c(-n2nc3ccccc3n2)c1	inactive	
CN(C)C=O	inactive	
Cc1cccc2ccccc12	inactive	
Cc1c(N(C)C)c(=O)n(-c2ccccc2)n1C	inactive	
CC(=O)OC/C=C(C)/C=C/C=C(C)/C=C/C1=C(C)CCCC1(C)C	inactive	
C/C=C/c1ccc(O)c(OC)c1	inactive	
C[C@]12C=CC(=O)C=C1CC[C@@H]1[C@@H]2C(=O)C[C@@]2(C)[C@H]1CC[C@]2(O)C(=O)CO	inactive	
CCCCOC(=O)CCCCCCCCC(=O)OCCCC	inactive	
CC(C)Cc1ccc(C(C)C(=O)O)cc1 (configuration not stated)	inactive	
COc1ccccc1NC(=O)CC(C)=O		-5.31% (inactive)
CCCCCCCCCCCCCCCCCC(=O)OCC(O)CO (configuration not stated)	inactive	
OC[C@@H](O)[C@@H](O)[C@H](O)[C@H](O)CO	inactive	
CCN1CCCC1=O	inactive	
C=C(C)OC(C)=O	inactive	
C=CCOC(=O)CC(C)C	inactive	
C#C[C@]1(O)CC[C@H]2[C@@H]3CCC4=CC(=O)CC[C@@H]4[C@H]3CC[C@@]21CC	inactive	
CC(C)(C)NCC(O)c1ccc(O)c(CO)c1 (configuration not stated)	15.8 nM (active) and 37.6 nM (active)	
CC(=O)CCC(C)C	inactive	
C=CC(=O)NC(C)(C)CS(=O)(=O)O	inactive	
CCCCCCCCOc1ccc(C(=O)c2ccccc2)c(O)c1	inactive	
COc1ccccc1O	inactive	
COC(=O)C1CCC(C(=O)OC)CC1 (configuration not stated)	inactive	
CN/C(=C\[N+](=O)[O-])NCCSCc1ccc(CN(C)C)o1	inactive	
C[C@]12C[C@H](O)[C@H]3[C@@H](CCC4=CC(=O)CC[C@@]43C)[C@@H]1CC[C@@H]2C(=O)CO	inactive	
OCCCc1ccccc1	inactive	
COC1=CC(=O)C[C@@H](C)[C@]12Oc1c(Cl)c(OC)cc(OC)c1C2=O	inactive	

biological target: Thyrotropin receptor (Homo sapiens) (UniProt P16473); assay: qHTS assay to identify small molecule antagonists of the thyroid stimulating hormone receptor (TSHR) signaling pathway (AID 1259385); settings: TSHR-HEK293 cAMP HTRF, TSH-stimulated antagonist mode; series mostly up to 92.4 µM; activity change, negative = inhibition: at the top concentration; further: nearly all actives have a fitted effect of over 20% in size
Sequence (P16473 whole entry, looked up): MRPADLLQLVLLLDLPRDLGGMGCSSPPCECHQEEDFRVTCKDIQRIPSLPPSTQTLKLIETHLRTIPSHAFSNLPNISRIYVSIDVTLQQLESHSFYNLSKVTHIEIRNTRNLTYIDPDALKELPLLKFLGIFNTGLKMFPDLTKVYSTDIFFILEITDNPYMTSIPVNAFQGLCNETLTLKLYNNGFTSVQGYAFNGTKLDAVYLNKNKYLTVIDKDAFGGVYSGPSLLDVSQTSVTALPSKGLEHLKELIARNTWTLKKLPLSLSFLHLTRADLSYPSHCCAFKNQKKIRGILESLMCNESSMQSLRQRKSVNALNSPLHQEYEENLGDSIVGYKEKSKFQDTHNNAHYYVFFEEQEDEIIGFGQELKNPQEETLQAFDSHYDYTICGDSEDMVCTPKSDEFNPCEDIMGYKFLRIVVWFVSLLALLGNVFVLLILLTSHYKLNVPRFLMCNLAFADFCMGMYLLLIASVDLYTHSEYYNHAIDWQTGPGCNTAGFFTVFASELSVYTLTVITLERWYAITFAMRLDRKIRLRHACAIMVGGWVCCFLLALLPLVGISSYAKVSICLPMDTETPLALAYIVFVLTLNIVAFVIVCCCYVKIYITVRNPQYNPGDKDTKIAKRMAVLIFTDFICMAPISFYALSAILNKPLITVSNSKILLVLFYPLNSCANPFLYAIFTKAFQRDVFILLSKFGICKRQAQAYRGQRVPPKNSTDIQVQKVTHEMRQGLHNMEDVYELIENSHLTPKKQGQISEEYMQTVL
Outline: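 TSHR-HEK293 cells were plated and held 18 h at 37C/5% CO2, then given compound plus Ro20-1724 and stimulated with TSH at 1.5 ng/mL final. After 30 min at room temperature, cAMP was detected with cAMP-d2/anti-cAMP-cryptate (1 h) by fluorescence.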

Structure (SMILES)	outcome
Cc1ccc(O)c(-n2nc3ccccc3n2)c1	inactive
CN(C)C=O	inactive
Cc1cccc2ccccc12	inactive
Cc1c(N(C)C)c(=O)n(-c2ccccc2)n1C	inactive
CC(=O)OC/C=C(C)/C=C/C=C(C)/C=C/C1=C(C)CCCC1(C)C	inactive
C/C=C/c1ccc(O)c(OC)c1	inactive
C[C@]12C=CC(=O)C=C1CC[C@@H]1[C@@H]2C(=O)C[C@@]2(C)[C@H]1CC[C@]2(O)C(=O)CO	inactive
CCCCOC(=O)CCCCCCCCC(=O)OCCCC	inactive
CC(C)Cc1ccc(C(C)C(=O)O)cc1 (configuration not stated)	inactive
COc1ccccc1NC(=O)CC(C)=O	inactive
CCCCCCCCCCCCCCCCCC(=O)OCC(O)CO (configuration not stated)	inactive
OC[C@@H](O)[C@@H](O)[C@H](O)[C@H](O)CO	inactive
CCN1CCCC1=O	inactive
C=C(C)OC(C)=O	inactive
C=CCOC(=O)CC(C)C	inactive
C#C[C@]1(O)CC[C@H]2[C@@H]3CCC4=CC(=O)CC[C@@H]4[C@H]3CC[C@@]21CC	inactive
CC(C)(C)NCC(O)c1ccc(O)c(CO)c1 (configuration not stated)	inactive
CC(=O)CCC(C)C	inactive
C=CC(=O)NC(C)(C)CS(=O)(=O)O	inactive
CCCCCCCCOc1ccc(C(=O)c2ccccc2)c(O)c1	inactive
COc1ccccc1O	inactive
COC(=O)C1CCC(C(=O)OC)CC1 (configuration not stated)	inactive
CN/C(=C\[N+](=O)[O-])NCCSCc1ccc(CN(C)C)o1	inactive
C[C@]12C[C@H](O)[C@H]3[C@@H](CCC4=CC(=O)CC[C@@]43C)[C@@H]1CC[C@@H]2C(=O)CO	inactive
OCCCc1ccccc1	inactive
COC1=CC(=O)C[C@@H](C)[C@]12Oc1c(Cl)c(OC)cc(OC)c1C2=O	inactive
